Only a selection was taken, and hits are over-represented in it overall.
Dicer inh = human Dicer pre-microRNA cleavage inhibition; cat-ELCCA pre-miR-21 Dicer processing, chemiluminescence; stronger effect = higher value; Q9UPY3; AID 1347074; z-score at 25 µM; 6% of 47,000 active; in the data active = z-score above about 3, passing the limit was not always enough;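 note: higher signal means more uncleaved substrate so more Dicer inhibition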
Large screens that a line does not name were inactive.

Cc1onc(-c2ccccc2)c1NC(=O)O/N=C(\N)c1ccc(Cl)cc1	none
COc1ccc(C2C3C(=O)NC(=O)C3ON2c2ccccc2)cc1 (stereo unspecified)	none
O=S(=O)(NC(=NCCc1ccccn1)Nc1cccc(Cl)c1)c1ccccc1	none
CCCCNc1nc2c(c(=O)n(C)c(=O)n2C)n1C	none
COc1ccc(C2Oc3c(OC)cccc3C3CC(c4ccccc4O)=NN32)c(OC)c1 (stereo unspecified)	none
Cc1nc(SCC(=O)Nc2cccc3nsnc23)oc1C	none
CC1=CC(C)(C)Nc2ccc(OC(=O)c3ccc(Br)cc3)cc21	none
CC(C)CN=C1NS(=O)(=O)c2ccccc21	none
Cc1ccc(N2C(=O)SC(Nc3ccc(C(=O)O)cc3)C2=O)cc1 (stereo unspecified)	Dicer inh 5.4
CCCCn1c(NCc2ccco2)nc2ccccc21	none
Cc1nc2n[nH]c(N)c2c(C)c1[N+](=O)[O-]	none
CCOc1ccc(C2C3=C(CC(C)(C)CC3=O)OC3=C2C(=O)CC(C)(C)C3)cc1	none
C/C(=N\Nc1c(Cl)cc(Cl)cc1Cl)c1cc(F)ccc1O	none
CN(C)C=NC(=S)c1sccc1COc1ccc(Cl)cc1	none
O=c1c(Cc2ccccc2)c(O)c2cccc3c4ccccc4n1c23	none
CC(=NCc1c(C)c(C)c(C)c(C)c1C)c1ccccc1O	none
O=C(O)c1ccc(-n2nnnc2SCc2ccccc2Br)cc1	none
COc1ccc(N2C(=O)C3ON(c4ccccc4)C(c4cc(Br)ccc4O)C3C2=O)cc1 (stereo unspecified)	none
COc1ccc(N(C(=O)c2ccco2)S(=O)(=O)c2ccc3c(c2)n(C)c(=O)n3C)cc1	none
CC(=O)Nc1cc2cc(NS(=O)(=O)c3ccc(Cl)cc3)ccc2oc1=O	none
Cc1ccc(/C=C2\NC(=S)NC2=O)cc1	Dicer inh 4.7
CCC(C)NC(=O)c1cc2n(n1)C(C(F)(F)F)CC(c1ccc3c(c1)OCO3)N2 (stereo unspecified)	none
CCCCCCCC1CCC/C1=N/OC(=O)c1ccc([N+](=O)[O-])cc1 (stereo unspecified)	none
O=C1NNC(SCc2ccc(Br)cc2)=Nc2ccccc21	none
c1cc2c(cc1CNCc1ccc3c(c1)OCO3)OCO2	none
COc1ccc(/C=N/Nc2ncnc3cc(C(C)(C)C)sc23)cc1	none
CC(=O)c1cc([N+](=O)[O-])c(Nc2ccc(Cl)cc2)s1	Dicer inh 4.8
CC1=C(C)CC2C(=O)N(c3ccccc3F)C(=O)C2C1 (stereo unspecified)	Dicer inh 4.94
CCOC(=O)c1c(C)n(-c2ccccc2)c2ccc(OC)cc12	none
O=C(CSc1nc(-c2ccccc2)cn1-c1ccccc1)NC(=O)Nc1ccccc1	Dicer inh 3.4
CCOC(=O)c1[nH]c(Cc2[nH]c(C(=O)OCC)c(C)c2C)c(C)c1C	none
CSc1n[nH]c(-c2ccc(C(F)(F)F)cc2)n1	none
Cc1nc(-c2ccc(S(=O)(=O)N3CCCCCC3)s2)cs1	none
COC(=O)Cn1cnc2sc(C)c(C)c2c1=O	none
CCOC(=O)Nc1c(C(=O)OCC)[nH]c2ccc(OC)cc12	Dicer inh 5.2
CCCC(=O)O[C@@H]1C(=O)c2ccccc2O[C@H]1c1ccccc1	none
C#CC(C)(C)NC(=O)Nc1ccccc1	none
CC(C)NC(=O)c1nn2c(c1Cl)NC(c1ccc(Br)cc1)CC2C(F)(F)F (stereo unspecified)	none
Cc1ccc(C(C)C)c(OCc2nc3ccccc3n2C)c1	none
O=C1NC(=S)N/C1=C/c1cccs1	Dicer inh 4.1
COc1ccc(-c2cc(=O)c3ccc(O)cc3o2)cc1	none
CC[n+]1c(C)n(-c2ccccc2)c2ccccc21	Dicer inh 10
CN(C)/C=N/n1cnc2sc3c(c2c1=O)CCCC3	none
COC(=O)c1sc2ccccc2c1Cl	none
CC(NCC(O)Cn1c2ccccc2c2ccccc21)C(=O)O (stereo unspecified)	none
COc1ccc(-c2c(C)oc3cc(OC(C)C(=O)O)ccc3c2=O)cc1OC (stereo unspecified)	none
CC1=C(C(=O)OC(C)C)C(c2ccccc2OCc2ccccc2)C2=C(CCCC2=O)N1 (stereo unspecified)	none
CCOC(=O)C(NC(C)=O)(Nc1nc2ccccc2s1)C(F)(F)F (stereo unspecified)	none
O=C1CN(CC(=O)N2CCN(c3ccc(F)cc3)CC2)c2ccccc2O1	none
COc1cc(-n2c(SCC(=O)c3ccccc3)nc3ccccc3c2=O)c(OC)cc1Cl	none
C=CCc1c(CCC)nc(SCc2ccc(F)cc2)[nH]c1=O	none
Cc1nc(-c2ccc(C(F)(F)F)cn2)nc(N2CCCCC2)c1Cl	none
NN=C1c2cc([N+](=O)[O-])ccc2-c2ccc([N+](=O)[O-])cc21	none
CC1(C)Cc2c(C#N)c(SCCOc3ccccc3)nc(N3CCOCC3)c2CO1	none
Cc1cc(C)nc(NC(=O)C(=O)NC(=O)c2c(F)cccc2Cl)n1	none
Cc1cc2cc(N(C(=O)c3ccncc3)S(=O)(=O)c3cc(C)c(C)cc3C)ccc2o1	none
CN(C)/C=C/C=C/C=C/C(=O)c1ccc(Br)cc1	Dicer inh 4.5
CC(O)(CNCc1ccc(Cl)cc1)CSc1ccccc1Cl (stereo unspecified)	none
Cc1nn(-c2cc(Cl)ccc2Cl)c(N)c1-c1nc(C(C)(C)C)cs1	none
CCCNS(=O)(=O)c1ccc(NC2=NS(=O)(=O)c3ccccc32)cc1	none
CC12CCC3c4ccc(OCCCC#N)cc4CCC3C1CCC2=O (stereo unspecified)	none
CC(C)Cn1c(NCCN(C)C)nc2c1c(=O)[nH]c(=O)n2C	Dicer inh 4.3
COc1cccc(NC(=S)NCCO)c1	none
C=CCn1c2ccccc2c2nnc(SCC(=O)Nc3nc(C)c(C(=O)OCC)s3)nc21	Dicer inh 4.9
Cc1ccc(CNc2ccc(N3CCOCC3)cc2)s1	Dicer inh 3.97
CCOc1cc(C2C(C(=O)OC(C)C)=C(C)NC3=C2C(=O)CCC3)ccc1O (stereo unspecified)	none
N#Cc1c(-c2ccc(Cl)cc2Cl)nn(-c2ccc([N+](=O)[O-])cc2)c1N	none
Cc1cc(N2C(=O)C3C4C=CC(C4)C3C2=O)no1 (stereo unspecified)	Dicer inh 3.7
C=CCSc1nnc2c(n1)OC(c1ccco1)N(C(C)=O)c1ccccc1-2 (stereo unspecified)	none
COc1ccc(N2C(=O)C3ON(c4ccccc4)C(c4ccccc4O)C3(C)C2=O)cc1 (stereo unspecified)	Dicer inh 4
CSC(=Nc1ccccc1F)N1CCCCC1	Dicer inh 4.8
Nc1nnc(SCC(=O)Nc2nncs2)s1	Dicer inh 3.1
COC(=O)c1c(NC(=O)COc2ccc(Cl)cc2)sc2c1CCCC2	none
Cc1cc(C=C2C(=O)NC(=S)NC2=O)cc(C)c1O	none
Cc1ccc(/C(O)=C2/C(=O)C(=O)N(CCN3CCOCC3)C23C(=O)N(C)c2ccccc23)cc1F (stereo unspecified)	Dicer inh 4.18
O=c1nc(/C=C/c2ccc(O)c(O)c2)oc2ccccc12	Dicer inh 3.95
CCOc1ccc(S(=O)(=O)Nc2c(C)n(C)n(-c3ccccc3)c2=O)cc1	none
Cc1ccc(C2CC(=O)C3=C(C2)Nc2ccccc2NC3c2ccc3c(c2)OCO3)cc1 (stereo unspecified)	none
O=C(O)C1=C(C(=O)Nc2ccccc2)CCCC1	none
CCOc1cc(C2Nc3ccccc3-c3cc(C)nn32)ccc1O (stereo unspecified)	none
CC1CCC(C(=O)Oc2ccc(Cl)cc2)CC1 (stereo unspecified)	none

Source: PubChem (Center for Chemical Genomics, University of Michigan)
